The values that follow come from PubChem BioAssay (Tox21).

Results filed as inconclusive are left out. A number with no mark means an inactive call. Activity calls are given as the source filed them. Unless noted, calls come from the whole dose curve; as a rule, active = well fitted curve in the direction sought with a large enough effect in the repeat runs; inconclusive = weak or mixed curves; inactive = no such curve, though single readings can be large; an effect the other way counts as inactive or inconclusive.

Test [1] is described as follows: qHTS assay to identify small molecule antagonists of the thyroid receptor (TR) signaling pathway (AID 743065). For activity, negative = inhibition: series mostly up to about 70 µM. Note: nearly all actives have a fitted effect of over 55% in size. Note: potency is the fitted concentration of half-maximal effect. In short, it runs like this:
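GH3.TRE-Luc rat pituitary cells (two TREs driving luciferase) were dosed with compound, then stimulated with 1 nM T3 (final) for 23.5 h at 37 C. ONE-Glo luminescence was the read-out, with CellTiter-Fluor fluorescence as the cytotoxicity counter-screen.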

Test [2] deals with thyroid hormone receptor (rat, GH3 cells). Description: qHTS assay to identify small molecule agonists of the thyroid receptor (TR) signaling pathway (AID 743066; calls by dose curve).
Test [3] concerns the target Estrogen receptor (Homo sapiens) (UniProt P03372). Kind of test: qHTS assay to identify small molecule antagonists of the estrogen receptor alpha (ER-alpha) signaling pathway (AID 743069; active = well fitted curve in the direction sought with a large enough effect in the signal ratio in the repeat runs, not every such curve was filed as active; the % refers to the signal ratio). In short, it runs like this: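 Beta-lactamase FRET fluorescence is read after 2 hr at room temperature with LiveBLAzer B/G substrate. Before that, ER-alpha-bla HEK293 cells sit 4 hr after plating, then receive compound plus 17beta-estradiol and incubate 18 hr at 37C.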
For orientation: qHTS replaces the single test concentration by a dilution series.

A short description of test [4]: qHTS assay to identify small molecule antagonists of the estrogen receptor alpha (ER-alpha) signaling pathway - cell viability counter screen (AID 743074; calls by dose curve;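 note: HEK293 cells carrying ER-alpha-UAS-bla reporter stimulated with 17beta-estradiol; nearly all actives have a fitted effect of over 45% in size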).
The target of test [5] is Estrogen receptor (Homo sapiens) (UniProt P03372). Description: qHTS assay to identify small molecule agonists of the estrogen receptor alpha (ER-alpha) signaling pathway (AID 743075; calls by dose curve;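 note: HEK293 GripTite cells with ER-alpha and UAS-driven beta-lactamase reporter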).
Estrogen receptor (Homo sapiens), sequence (P03372 whole entry, looked up): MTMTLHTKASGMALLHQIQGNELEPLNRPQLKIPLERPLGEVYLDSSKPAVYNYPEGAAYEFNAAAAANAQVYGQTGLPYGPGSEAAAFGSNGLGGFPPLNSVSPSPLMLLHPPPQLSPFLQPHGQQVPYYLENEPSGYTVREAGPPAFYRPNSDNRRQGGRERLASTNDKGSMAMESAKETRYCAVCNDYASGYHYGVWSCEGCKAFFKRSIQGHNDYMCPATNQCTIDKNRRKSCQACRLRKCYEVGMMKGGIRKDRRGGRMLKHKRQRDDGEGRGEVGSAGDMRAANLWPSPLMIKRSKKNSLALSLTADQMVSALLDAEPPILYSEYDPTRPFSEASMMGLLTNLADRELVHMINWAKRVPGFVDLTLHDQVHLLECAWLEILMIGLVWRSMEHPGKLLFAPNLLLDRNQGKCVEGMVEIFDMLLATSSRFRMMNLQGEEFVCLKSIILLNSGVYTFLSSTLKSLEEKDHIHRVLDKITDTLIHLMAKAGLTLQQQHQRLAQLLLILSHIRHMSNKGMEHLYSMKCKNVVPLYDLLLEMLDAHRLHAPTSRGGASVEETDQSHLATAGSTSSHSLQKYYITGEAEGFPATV
For test [6] the target is unchanged. Kind of test: qHTS assay to identify small molecule agonists of the estrogen receptor alpha (ER-alpha) signaling pathway using the BG1 cell line (AID 743079). Note: nearly all actives have a fitted effect of over 20% in size. Note: potency is the fitted concentration of half-maximal effect.
Test [7] can be described thus: qHTS assay to identify small molecule antagonists of the estrogen receptor alpha (ER-alpha) signaling pathway using the BG1 cell line - cell viability counter screen (AID 743081).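 Note: compound given together with 17beta-estradiol as the ER stimulus; series mostly up to about 70 µM; nearly all actives have a fitted effect of over 45% in size.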
A further test has as its target Aromatase (Homo sapiens) (UniProt P11511). Description: qHTS assay to identify aromatase inhibitors (AID 743083). Note: series mostly up to about 70 µM; nearly all actives have a fitted effect of over 55% in size.
The nature of test [8]: qHTS assay to identify small molecule antagonists of the estrogen receptor alpha (ER-alpha) signaling pathway using the BG1 cell line (AID 743080; calls by dose curve;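 note: BG1 cells stimulated with 17beta-estradiol alongside compound; series mostly up to about 70 µM; nearly all actives have a fitted effect of over 25% in size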). In short, it runs like this:
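BG1Luc4E2, endogenous ER-alpha, 4xERE-luc; 5 d charcoal-stripped FBS, phenol red free; 24 h plating; cpd + 17beta-estradiol 21.5 h, 37 C/5% CO2; CellTiter-Fluor viability 30 min, then ONE-Glo luciferase 30 min RT.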
% is set by controls: 0 for no effect and ±100 for the full control effect.

Aromatase (Homo sapiens), sequence (P11511 whole entry, looked up): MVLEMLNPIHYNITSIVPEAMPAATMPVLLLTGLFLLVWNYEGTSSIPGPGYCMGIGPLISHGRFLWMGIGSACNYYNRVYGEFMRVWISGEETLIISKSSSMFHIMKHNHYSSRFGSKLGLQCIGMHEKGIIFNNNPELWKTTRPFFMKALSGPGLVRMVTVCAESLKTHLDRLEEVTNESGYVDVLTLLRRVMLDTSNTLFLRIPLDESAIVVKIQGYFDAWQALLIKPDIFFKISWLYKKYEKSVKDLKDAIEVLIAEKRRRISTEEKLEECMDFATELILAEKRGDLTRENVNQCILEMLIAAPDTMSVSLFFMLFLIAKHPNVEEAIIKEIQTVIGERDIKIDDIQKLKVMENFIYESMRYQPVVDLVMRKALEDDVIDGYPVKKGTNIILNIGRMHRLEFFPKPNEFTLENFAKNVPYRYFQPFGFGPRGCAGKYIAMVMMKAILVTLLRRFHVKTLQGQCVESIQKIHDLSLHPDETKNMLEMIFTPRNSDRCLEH

Take `CCCCCCCCOS(=O)(=O)O`: the Potency result (in test [1]; in [6]; with Aromatase (Homo sapiens)) was “inactive” each time. Moreover, the call in [2], in test [3], in [4], in [5] and in test [7] was inactive.
Turning to `COc1cc(NS(=O)(=O)c2ccc(N)cc2)nc(OC)n1`, the Potency entry (in test [1]; in test [6]; with Aromatase (Homo sapiens)) was “inactive” each time. The call in [2], in [3], in test [4], in test [5] and in test [7] was inactive.
Regarding `CC(=O)Nc1ccc(S(=O)(=O)Nc2ccc([N+](=O)[O-])cc2)cc1`, the Potency entry (in test [1]; in test [6]; in [8]; with Aromatase (Homo sapiens)) was “inactive” throughout. Besides, the molecule was called inactive in test [2], in [3], in [4] and in [5].
`O=S(O)(O)=S`: the results for the activity, negative = inhibition (in [1]; in test [3]; in the test with Aromatase (Homo sapiens)) were -1.88% [at 8.44 µM], 6.18% [at 6.71 µM] and 5.06% [at 8.47 µM], respectively. Also, the activation in test [2] is -0.901% [at 8.08 µM]; in test [5], -2.02% [at 6.71 µM]; in test [6], 6.37% [at 8.47 µM]. The activity, negative = cytotoxicity in [4] was -12.1% [at 6.72 µM]. The activity change, negative = cytotoxicity in [7] was -1.7% [at 8.47 µM].
As to `COc1cc2c(cc1OC)[C@@H]1CC(=O)[C@@H](CC(C)C)CN1CC2`, the Potency entry in [1] and in test [6] was “inactive” throughout. Moreover, the molecule was classed as inactive in test [2], in test [3], in test [5] and in test [7].
With `Cc1ccc2c(c1)OCC(=O)CO2`, the Potency result (in test [1]; with Aromatase (Homo sapiens)) was “inactive” each time. The molecule was called inactive in test [2], in test [3], in [4], in test [5] and in [7].
In the case of `CCCCCCOC(=O)CC`, the Potency result (in test [1]; in [6]; in test [8]; in the test with Aromatase (Homo sapiens)) was “inactive” throughout. The result in test [2], in [3], in [4], in test [5] and in [7] was inactive.
Consider `CNC(=O)[C@H]1O[C@@H](n2cnc3c(NCc4cc(Cl)ccc4OCc4cc(C)no4)ncnc32)[C@H](O)[C@@H]1N`, for which the Potency result (in test [1]; in [6]; in test [8]; with Aromatase (Homo sapiens)) was “inactive” each time. Besides, the molecule was called inactive in test [2], in [3], in test [5] and in [7].
With `CC(=O)NCc1c(I)c(NC(C)=O)c(I)c(C(=O)O)c1I`, the Potency entry (in test [1]; in test [8]; in the test with Aromatase (Homo sapiens)) was “inactive” each time. The outcome in test [2], in [3], in test [4], in test [5] and in test [7] was inactive. Also, the Potency in test [6] is 13.3 µM (active).
In the case of `O=C1c2cccc3c2[C@H](CCC3)CN1[C@@H]1CN2CCC1CC2`, the Potency in test [1] is 18.8 µM (active). The result in test [2], in test [4] and in test [5] was inactive. Besides, the Potency result (in [6]; in the test with Aromatase (Homo sapiens)) was “inactive” each time.
Regarding `COCCOCCOCCOCCO`, the Potency entry (in test [1]; in [6]; in [8]; with Aromatase (Homo sapiens)) was “inactive” in each case. The result in test [2], in test [3], in test [4], in test [5] and in test [7] was inactive.
With `Nc1ccc(S(=O)(=O)Nc2ccc(Cl)nn2)cc1`, the Potency result (in test [1]; in test [6]; in test [8]; with Aromatase (Homo sapiens)) was “inactive” in each case. In addition, the molecule was classed as inactive in [2], in test [3], in test [4], in [5] and in [7].
As to `C=C(C)C(=O)OCCOP(=O)(O)OCCOC(=O)C(=C)C`, the Potency result (in test [1]; in [6]; in [8]; with Aromatase (Homo sapiens)) was “inactive” throughout. Moreover, the call in test [2], in test [3], in test [4], in test [5] and in [7] was inactive.
Regarding `CC(C)OC(=O)CCCCC(=O)OC(C)C`, the call in test [2], in test [4], in test [5] and in [7] was inactive. In addition, the Potency entry in test [6] and in [8] was “inactive” in each case.
Turning to `Nc1nnc(-c2cccc(Cl)c2Cl)c(N)n1`, the Potency entry (in test [1]; with Aromatase (Homo sapiens)) was “inactive” throughout. Besides, the result in test [2], in test [4] and in test [7] was inactive.
As to `CN1CCN(CC(=O)N2c3ccccc3C(=O)Nc3cccnc32)CC1`, the outcome in [3], in test [4], in test [5] and in test [7] was inactive. The Potency entry (in test [6]; in [8]; with Aromatase (Homo sapiens)) was “inactive” each time.
In the case of `COCCOCCOCCOCCOCCO`, the Potency entry (in test [1]; in the test with Aromatase (Homo sapiens)) was “inactive” in each case. Besides, the call in test [2], in [4] and in [7] was inactive.
On to `CCCN1C[C@H](CSC)C[C@@H]2c3cccc4[nH]cc(c34)C[C@H]21`, for which the outcome in [2], in test [3], in test [4], in test [5] and in test [7] was inactive. Further, in the test with Aromatase (Homo sapiens), the Potency result was “inactive”.
Take `CN=C(NC#N)Nc1ccc(C2=NNC(=O)CC2C)cc1` (stereo not drawn): the Potency entry (in [1]; in the test with Aromatase (Homo sapiens)) was “inactive” in each case. The result in [2], in test [4] and in [7] was inactive.
